{"source": "PubChem BioAssay (NCATS)", "note": "Results filed as inconclusive are left out. Unmarked numbers belong to inactive results. Active and inactive are the calls of the source. The call rests on the fitted dose curve. Bridge positions count the residues as written; N and C are the ends. Square brackets hold non-standard residues; d marks the D form. Peptide text beside a SMILES is read from it. hArg = N=C(N)NCCCC[C@H](N)C(=O)O; Mpa = O=C(O)CCS", "data": [{"assay": "Cytotoxicity counterscreen for inhibitors of SARS-CoV-2 cell entry (AID 1645845); further: nearly all actives have a fitted effect of over 50% in size; further: potency means the concentration at half of the fitted maximal effect; on activity change, negative = cytotoxicity: on the % scale 0 is the no-effect control and ±100 the full control effect", "conditions": "cell viability (SARS-CoV-2 entry assay cells); series mostly up to 57.1 µM; activity change, negative = cytotoxicity: at the top concentration", "how_it_was_run": "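HEK293-ACE2 cells (Expi293F stably expressing human ACE2) seeded overnight, then compound for 1 h plus 48 h at 37C. Viability as ATP content by luminescence; normalized to wells with cells and media-only wells.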", "units": {"activity change, negative = cytotoxicity": "%"}, "values": [{"smiles": "CCN(CC)CCCC(C)Nc1c2ccc(Cl)cc2nc2ccc(OC)cc12", "note": "(centres undefined)", "activity change, negative = cytotoxicity": -12.7}, {"smiles": "CN1CCCN(C(c2ccccc2)c2ccc(Cl)cc2)CC1", "note": "(centres undefined)", "activity change, negative = cytotoxicity": -18.5}, {"smiles": "CC(O)Cn1cnc2c1c(=O)n(C)c(=O)n2C", "note": "(centres undefined)", "outcome": "inactive"}, {"smiles": "Cn1cc(C(=O)[C@@H]2CCc3nc[nH]c3C2)c2ccccc21", "outcome": "inactive"}, {"smiles": "COc1cc(O)c(C(=O)c2ccccc2)cc1S(=O)(=O)O", "activity change, negative = cytotoxicity": 1.13}, {"smiles": "NC1=NCC2c3ccccc3Cc3ccccc3N12", "note": "(centres undefined)", "activity change, negative = cytotoxicity": 0.487}, {"smiles": "CCC(C)(C)c1ccc(CC(C)CN2C[C@@H](C)O[C@@H](C)C2)cc1", "note": "(some centres undefined)", "activity change, negative = cytotoxicity": -15.1}, {"smiles": "C=CC[N+]1([C@H]2C[C@H]3[C@@H]4CC[C@H]5C[C@H](OC(C)=O)[C@@H](N6CCCCC6)C[C@]5(C)[C@H]4CC[C@]3(C)[C@H]2OC(=O)CC)CCCCC1", "activity change, negative = cytotoxicity": -10.4}, {"smiles": "CC[N+]1(CC)CCC(=C(c2ccccc2)c2ccccc2)C1C", "note": "(centres undefined)", "activity change, negative = cytotoxicity": 0.0438}, {"smiles": "O=C1NCCN1CCN1CCC(c2cn(-c3ccc(F)cc3)c3ccc(Cl)cc23)CC1", "Potency": "28.2 µM (active)"}, {"smiles": "C/C=C(/C(=C/C)c1ccc(O)cc1)c1ccc(O)cc1", "activity change, negative = cytotoxicity": -18.7}, {"smiles": "CNC(=O)Oc1ccc2c(c1)[C@]1(C)CCN(C)[C@@H]1N2C", "activity change, negative = cytotoxicity": -6.77}, {"smiles": "Cc1ccc(Cl)c(OCC(O)CNC(C)(C)C)c1", "note": "(centres undefined)", "activity change, negative = cytotoxicity": -10.4}, {"smiles": "CN(C)CCN1C(=O)c2ccccc2N(C)c2ccccc21", "outcome": "inactive"}, {"smiles": "O=C(O)/C=C/c1ccc(Cn2ccnc2)cc1", "Potency": "inactive"}, {"smiles": "C(=C\\c1ccccc1)/CN1CCN(C(c2ccccc2)c2ccccc2)CC1", "outcome": "inactive"}, {"smiles": "CN(C)CCCOc1nn(Cc2ccccc2)c2ccccc12", "outcome": "inactive"}, {"smiles": "NS(=O)(=O)c1cc2c(cc1Cl)NC(CSCc1ccccc1)=NS2(=O)=O", "activity change, negative = cytotoxicity": 0.998}, {"smiles": "Clc1ccc2c(c1)CCc1cccnc1C2=C1CCNCC1", "activity change, negative = cytotoxicity": -5.66}, {"smiles": "C#C[C@]1(O)CC[C@H]2[C@@H]3CCc4cc(O)ccc4[C@H]3CC[C@@]21C", "activity change, negative = cytotoxicity": -20.8}, {"smiles": "O=C1OC2(c3ccccc31)c1cc(I)c(O)c(I)c1Oc1c2cc(I)c(O)c1I", "outcome": "inactive"}, {"smiles": "O=c1[nH]c2ccccc2n1CCCN1CCN(C(c2ccccc2)c2ccccc2)CC1", "outcome": "inactive"}, {"smiles": "Nc1ccc(N=Nc2ccccc2)c(N)n1", "outcome": "inactive"}, {"smiles": "O=c1[nH]c(=O)c2[nH]c(=O)[nH]c2[nH]1", "outcome": "inactive [at 11.3 µM]"}, {"smiles": "CN1CCCC(n2nc(Cc3ccc(Cl)cc3)c3ccccc3c2=O)CC1", "note": "(centres undefined)", "outcome": "inactive"}, {"smiles": "Cc1c(C)c2c(c(C)c1OC(=O)CCC(=O)OCCO)CC[C@@](C)(CCC[C@H](C)CCC[C@H](C)CCCC(C)C)O2", "activity change, negative = cytotoxicity": -17.2}, {"smiles": "c1ccc(CNCCNCc2ccccc2)cc1", "activity change, negative = cytotoxicity": -6.21}, {"smiles": "COc1cc(C(=O)OCCCN2CCCN(CCCOC(=O)c3cc(OC)c(OC)c(OC)c3)CC2)cc(OC)c1OC", "activity change, negative = cytotoxicity": -2.4}, {"smiles": "CC(C)Cc1ccc(C(C)C(=O)OCc2ccccn2)cc1", "note": "(centres undefined)", "outcome": "inactive"}, {"smiles": "CC(Oc1c(Cl)cccc1Cl)C1=NCCN1", "note": "(centres undefined)", "outcome": "inactive"}, {"smiles": "CN1C[C@H](C(=O)N[C@]2(C)O[C@@]3(O)[C@@H]4CCCN4C(=O)[C@H](Cc4ccccc4)N3C2=O)C[C@@H]2c3cccc4[nH]cc(c34)C[C@H]21", "outcome": "inactive"}, {"smiles": "CN1CCC(=C2c3ccccc3CCc3cccnc32)CC1", "outcome": "inactive"}, {"smiles": "CCC(=O)Oc1ccc2c(c1)CC[C@@H]1[C@@H]2CC[C@@]2(C)[C@H]1C[C@@H](OC(=O)CC)[C@@H]2OC(=O)CC", "outcome": "inactive"}, {"smiles": "NC(=O)[C@@H]1CSSCCC(=O)N[C@@H](CCCCN=C(N)N)C(=O)NCC(=O)N[C@@H](CC(=O)O)C(=O)N[C@@H](Cc2c[nH]c3ccccc23)C(=O)N2CCC[C@H]2C(=O)N1", "note": "([Mpa][hArg]GDWPC-NH2; disulfide 1-7)", "outcome": "inactive"}, {"smiles": "O=C(Nc1ccc(Cl)cc1)Nc1ccc(Cl)c(C(F)(F)F)c1", "Potency": "22.4 µM (active)"}, {"smiles": "CN(C)CCn1nnnc1SCC1=C(C(=O)O)N2C(=O)[C@@H](NC(=O)Cc3csc(N)n3)[C@H]2SC1", "activity change, negative = cytotoxicity": -18}, {"smiles": "COc1ccc2cc1Oc1ccc(cc1)C[C@H]1c3c(cc4c(c3Oc3cc5c(cc3OC)CCN(C)[C@@H]5C2)OCO4)CCN1C", "Potency": "14.1 µM (active)"}, {"smiles": "Cc1ncc(CSSCc2cnc(C)c(O)c2CO)c(CO)c1O", "outcome": "inactive"}, {"smiles": "COc1cccc(CCc2ccccc2OCC(CN(C)C)OC(=O)CCC(=O)O)c1", "note": "(centres undefined)", "outcome": "inactive"}]}]}
